The values below come from PubChem BioAssay (Tox21).

SMILES strings stand for the structures. Results filed as inconclusive are left out. Entries that show only a call come without a potency. Active and inactive are the calls of the source. Calls follow the shape of the dose curve; as a rule, active = well fitted curve in the direction sought with a large enough effect in the repeat runs; inconclusive = weak or mixed curves; inactive = no such curve, though single readings can be large; an effect the other way counts as inactive or inconclusive.

A short description of the first assay: qHTS assay to identify small molecule antagonists of the retinoid acid receptor (RAR) signaling pathway - cell viability counter screen (AID 1159551). Also: nearly all actives have a fitted effect of over 35% in size. Particulars: C3RL4 cells viability, ATP luminescence (CellTiter-Glo), 6 h; series mostly up to 92.4 µM. Put shortly:
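Following overnight attachment, C3RL4 reporter cells received DMSO-dissolved compounds and then retinol (1 uM final). Six hours later at 37 C, ATP content was measured by CellTiter-Glo luminescence.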
(qHTS replaces the single test concentration by a dilution series.)
Regarding `COc1cc(C(C)C)c2c(c1)S(=O)(=O)N(COc1cc(=O)n3cccc(OCCN4CCCCC4)c3n1)C2=O`, the activity change, negative = cytotoxicity was 5.72% [at 19 µM] (inactive).
For the molecule `CCOC(=O)N1CCC(=C2c3ccc(Cl)cc3CCc3cccnc32)CC1`, the Potency entry was “inactive”.
As for `CCN(CC)CCSC(=O)C(c1ccccc1)c1ccccc1`, the Potency entry was “inactive”.
On the same count and under the same terms, under `CCCCCCCCCCCCCOP(=O)(O)O` stands “inactive”; under `Cc1nc(Nc2ncc(C(=O)Nc3c(C)cccc3Cl)s2)cc(N2CCN(CCO)CC2)n1`, “inactive”; under `C(=C/c1ccccc1)/c1ccccc1`, “inactive”.
Turning to `C/C=C/C(=O)Oc1c(CCCCCC(C)C)cc([N+](=O)[O-])cc1[N+](=O)[O-]`, the Potency result was “inactive”.
Take `CO[Si](CCCNCCNCCN)(OC)OC`: the Potency entry was “inactive”.
Regarding `NC(=O)c1ccccc1N`, the Potency entry was “inactive”.
On the same count and under the same terms, under `COC(=O)[C@]1(C)CCC[C@@]2(C)[C@H]1CC=C1C=C(C(C)C)CC[C@@H]12` stands “inactive”; under `C=C1C(C)(C)[C@@]2(Cl)C(Cl)[C@]1(Cl)C(Cl)(Cl)C2(Cl)Cl` (some centres not stated), “inactive”.
The same measure, in the same setting: under `O=C(NO)c1ccccc1` stands “inactive”; under `Cc1ccc(N)cc1O`, “inactive”; under `COC(=O)CC#N`, “inactive”.
The same measure, in the same setting: under `OCCN1CN(CCO)CN(CCO)C1` stands “inactive”.
As to `CCN1CCN(c2cc(-c3ccc(F)cc3)c3c(n2)CCCCCC3)CC1`, the activity change, negative = cytotoxicity was 0.574% [at 19 µM] (inactive).
As to `C[C@@H]1CC[C@H]2C(C)(C)[C@H]3C[C@@]12CC[C@@]3(C)O`, the Potency entry was “inactive”.
On the same count and under the same terms, under `CC(COC(=O)c1ccccc1)OC(=O)c1ccccc1` (configuration not stated) stands “inactive”; under `O=C1Nc2ccc(Cl)cc2[C@@](C#CC2CC2)(C(F)(F)F)O1`, “inactive”.

Another assay in a line: qHTS assay to identify small molecule antagonists of the retinoic acid receptor (RAR) signaling pathway (AID 1159552; also: nearly all actives have a fitted effect of over 50% in size; also: potency is read from the fitted curve at half-maximal effect). Particulars: C3RL4 RARE luciferase reporter, retinol-stimulated, 6 h; series mostly up to 92.4 µM. Put shortly: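 Luminescence from a RARE luciferase reporter in C3RL4 cells served as read-out. Cells received compounds together with 1 uM final retinol and incubated 6 hr at 37 C before detection reagent was added for 30 min at room temperature.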
For `CCCCCCCCCCCCCCCC`, the Potency result is “inactive”.
The same measure, in the same setting: under `Cc1cc2c(C(C)C)c(O)c(O)c(C=O)c2c(O)c1-c1c(C)cc2c(C(C)C)c(O)c(O)c(C=O)c2c1O` stands “inactive”; under `CCCCNc1c(C(=O)OCC)c(C)nc2c1cnn2CC`, “inactive”.
Regarding `CC(C)(C)C1=CC(=O)C=C(C(C)(C)C)C1=O`, the Potency entry was “inactive”.
As for `C/C=C/C=N/NC(=O)c1ccncc1`, the Potency entry was “inactive”.
Same read-out and setting: under `O=S(=O)(O)CCCN1CCOCC1` stands “inactive”; under `CCCC(CC)CCCCCCCN` (configuration not stated), “inactive”; under `CCCCCCCOC(=O)c1ccc(O)cc1`, “inactive”.
With `CSc1c(Cl)c(Cl)c(Cl)c(Cl)c1Cl`, the Potency result was “inactive”.
Same read-out and setting: under `ClC/C=C\CCl` stands “inactive”; under `Cc1c(C)n(Cc2ccccc2)c2ccc(C(=O)OCCN(C)C)cc12`, “inactive”.
As for `O=C1OC(=O)c2cccc3cccc1c23`, the Potency entry was “inactive”.
Same read-out and setting: under `CC1=C(/C=C/C(C)=C/C=C/C(C)=C\C=O)C(C)(C)CCC1` stands “inactive”; under `O=C(Oc1ccccc1)c1cccc(C(=O)Oc2ccccc2)c1`, “inactive”.
Consider `Cc1cn[nH]c1`, for which the Potency result was “inactive”.
Still for that read-out and setting: under `O=C(c1ccccc1)c1cc(Cl)ccc1O` stands “inactive”; under `CO[C@H]1C=CO[C@@]2(C)Oc3c(C)c(O)c4c(O)c(cc(O)c4c3C2=O)NC(=O)/C(C)=C\C=C/[C@H](C)[C@H](O)[C@@H](C)[C@@H](O)[C@@H](C)[C@H](OC(C)=O)[C@@H]1C`, “inactive”.
For `COc1cc(C(=O)NS(=O)(=O)c2ccccc2C)ccc1Cc1cn(C)c2ccc(NC(=O)OC3CCCC3)cc12`, the Potency result was “inactive”.
Same read-out and setting: under `NCCCCCCNCCCCCCN` stands “inactive”.
`Cc1ccc(CCn2c3c(c4cc(Cl)ccc42)CN(C)CC3)cn1`: the Potency entry is “inactive”.
Regarding `c1cc2c3c(c1)ccc1cccc(c13)C2`, the Potency entry was “inactive”.
For the molecule `COc1cc(C(C)C)c2c(c1)S(=O)(=O)N(COc1cc(=O)n3cccc(OCCN4CCCCC4)c3n1)C2=O`, the activity, negative = inhibition is 1.67% [at 19 µM] (inactive).
As to `CCOC(=O)N1CCC(=C2c3ccc(Cl)cc3CCc3cccnc32)CC1`, the Potency entry was “inactive”.
As for `CCN(CC)CCSC(=O)C(c1ccccc1)c1ccccc1`, the Potency was 26.6 µM (active).
In the case of `CCCCCCCCCCCCCOP(=O)(O)O`, the Potency entry is “inactive”.
For `Cc1nc(Nc2ncc(C(=O)Nc3c(C)cccc3Cl)s2)cc(N2CCN(CCO)CC2)n1`, the Potency was 16.8 µM (active).
Same read-out and setting: under `C(=C/c1ccccc1)/c1ccccc1` stands “inactive”.
On the same count and under the same terms, under `C/C=C/C(=O)Oc1c(CCCCCC(C)C)cc([N+](=O)[O-])cc1[N+](=O)[O-]` stands 17.2 µM (active).
`CO[Si](CCCNCCNCCN)(OC)OC`: the Potency entry was “inactive”.
`NC(=O)c1ccccc1N`: the Potency result is “inactive”.
For `COC(=O)[C@]1(C)CCC[C@@]2(C)[C@H]1CC=C1C=C(C(C)C)CC[C@@H]12`, the Potency result is “inactive”.
For `C=C1C(C)(C)[C@@]2(Cl)C(Cl)[C@]1(Cl)C(Cl)(Cl)C2(Cl)Cl` (some centres not stated), the Potency was 60 µM (active).
`O=C(NO)c1ccccc1`: the Potency result was “inactive”.
The same measure, in the same setting: under `Cc1ccc(N)cc1O` stands “inactive”.
On the same count and under the same terms, under `COC(=O)CC#N` stands “inactive”; under `OCCN1CN(CCO)CN(CCO)C1`, “inactive”.
`CCN1CCN(c2cc(-c3ccc(F)cc3)c3c(n2)CCCCCC3)CC1`: the activity, negative = inhibition was 9.21% [at 19 µM] (inactive).
Consider `C[C@@H]1CC[C@H]2C(C)(C)[C@H]3C[C@@]12CC[C@@]3(C)O`, for which the Potency entry is “inactive”.
For the molecule `CC(COC(=O)c1ccccc1)OC(=O)c1ccccc1` (configuration not stated), the Potency result was “inactive”.
For `O=C1Nc2ccc(Cl)cc2[C@@](C#CC2CC2)(C(F)(F)F)O1`, the Potency is 29.8 µM (active).

A further assay can be described thus: qHTS assay to identify small molecule agonists of the retinoic acid receptor (RAR) signaling pathway (AID 1159553). Also: potency is read from the fitted curve at half-maximal effect. Particulars: C3RL4 RARE luciferase reporter, agonist, 6 h; series mostly up to 73.3 µM. Put shortly: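 Cell line C3RL4, RARE luciferase reporter. Treatment: compounds in DMSO, 6 hr, 37 C, 5% CO2, after overnight plating. Detection: luminescence, 30 min RT after reagent.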
Turning to `CCCCCCCCCCCCCCCC`, the Potency entry was “inactive”.
Still for that read-out and setting: under `Cc1cc2c(C(C)C)c(O)c(O)c(C=O)c2c(O)c1-c1c(C)cc2c(C(C)C)c(O)c(O)c(C=O)c2c1O` stands “inactive”; under `CCCCNc1c(C(=O)OCC)c(C)nc2c1cnn2CC`, “inactive”.
For `CC(C)(C)C1=CC(=O)C=C(C(C)(C)C)C1=O`, the Potency result was “inactive”.
The same measure, in the same setting: under `C/C=C/C=N/NC(=O)c1ccncc1` stands “inactive”; under `O=S(=O)(O)CCCN1CCOCC1`, “inactive”.
The same measure, in the same setting: under `CCCC(CC)CCCCCCCN` (configuration not stated) stands “inactive”.
Same read-out and setting: under `CCCCCCCOC(=O)c1ccc(O)cc1` stands 34.4 µM (active).
For `CSc1c(Cl)c(Cl)c(Cl)c(Cl)c1Cl`, the Potency result is “inactive”.
Same read-out and setting: under `ClC/C=C\CCl` stands “inactive”; under `Cc1c(C)n(Cc2ccccc2)c2ccc(C(=O)OCCN(C)C)cc12`, “inactive”.
On the same count and under the same terms, under `O=C1OC(=O)c2cccc3cccc1c23` stands “inactive”; under `CC1=C(/C=C/C(C)=C/C=C/C(C)=C\C=O)C(C)(C)CCC1`, 1.63 µM (active).
The same measure, in the same setting: under `O=C(Oc1ccccc1)c1cccc(C(=O)Oc2ccccc2)c1` stands 0.456 µM (active); under `Cc1cn[nH]c1`, “inactive”; under `O=C(c1ccccc1)c1cc(Cl)ccc1O`, “inactive”.
Consider `CO[C@H]1C=CO[C@@]2(C)Oc3c(C)c(O)c4c(O)c(cc(O)c4c3C2=O)NC(=O)/C(C)=C\C=C/[C@H](C)[C@H](O)[C@@H](C)[C@@H](O)[C@@H](C)[C@H](OC(C)=O)[C@@H]1C`, for which the Potency result was “inactive”.
The same measure, in the same setting: under `COc1cc(C(=O)NS(=O)(=O)c2ccccc2C)ccc1Cc1cn(C)c2ccc(NC(=O)OC3CCCC3)cc12` stands “inactive”; under `NCCCCCCNCCCCCCN`, “inactive”; under `Cc1ccc(CCn2c3c(c4cc(Cl)ccc42)CN(C)CC3)cn1`, “inactive”.
Consider `c1cc2c3c(c1)ccc1cccc(c13)C2`, for which the Potency result was “inactive”.
Still for that read-out and setting: under `COc1cc(C(C)C)c2c(c1)S(=O)(=O)N(COc1cc(=O)n3cccc(OCCN4CCCCC4)c3n1)C2=O` stands “inactive”; under `CCOC(=O)N1CCC(=C2c3ccc(Cl)cc3CCc3cccnc32)CC1`, “inactive”; under `CCN(CC)CCSC(=O)C(c1ccccc1)c1ccccc1`, “inactive”.
The same measure, in the same setting: under `CCCCCCCCCCCCCOP(=O)(O)O` stands “inactive”; under `Cc1nc(Nc2ncc(C(=O)Nc3c(C)cccc3Cl)s2)cc(N2CCN(CCO)CC2)n1`, “inactive”; under `C(=C/c1ccccc1)/c1ccccc1`, “inactive”.
In the case of `C/C=C/C(=O)Oc1c(CCCCCC(C)C)cc([N+](=O)[O-])cc1[N+](=O)[O-]`, the Potency entry is “inactive”.
Turning to `NC(=O)c1ccccc1N`, the Potency entry is “inactive”.
As for `COC(=O)[C@]1(C)CCC[C@@]2(C)[C@H]1CC=C1C=C(C(C)C)CC[C@@H]12`, the Potency result was “inactive”.
In the case of `C=C1C(C)(C)[C@@]2(Cl)C(Cl)[C@]1(Cl)C(Cl)(Cl)C2(Cl)Cl` (some centres not stated), the Potency entry was “inactive”.
For the molecule `O=C(NO)c1ccccc1`, the Potency result is “inactive”.
For the molecule `Cc1ccc(N)cc1O`, the Potency was 12.2 µM (active).
Consider `COC(=O)CC#N`, for which the Potency result was “inactive”.
Still for that read-out and setting: under `CCN1CCN(c2cc(-c3ccc(F)cc3)c3c(n2)CCCCCC3)CC1` stands “inactive”; under `C[C@@H]1CC[C@H]2C(C)(C)[C@H]3C[C@@]12CC[C@@]3(C)O`, “inactive”.
The same measure, in the same setting: under `CC(COC(=O)c1ccccc1)OC(=O)c1ccccc1` (configuration not stated) stands “inactive”.
On the same count and under the same terms, under `O=C1Nc2ccc(Cl)cc2[C@@](C#CC2CC2)(C(F)(F)F)O1` stands “inactive”.
